The campaign covered roughly 220,000 compounds. About 5,700 (2.6%) were called active. Not shown: some 18% with an inconclusive outcome. What follows is part of a selection rich in actives, with near analogues and random picks from the rest. A number with no mark means an inactive call. Calls come from the whole dose curve; as a rule, active = well fitted inhibition curve with a large enough effect; inconclusive = small, poorly fitted or top-dose-only effect; inactive = no such curve, though single readings can be large or run the other way.
What follows are molecules tested against Lysine-specific demethylase 5B (Homo sapiens) (UniProt Q9UGL1) (assay: Primary screen for KDM5B Histone Demethylases FDH-coupled qHTS). Conditions: FDH-coupled NADH fluorescence (FDH is formaldehyde dehydrogenase); series mostly up to 57.7 µM; activity change, negative = inhibition: at the top concentration.
Procedure, shortened: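 Compound dilutions met 200 nM (final) KDM5BΔAP for 10 min at room temperature before substrate addition. The substrate mix held 12.5 µM H3K4me3 with cofactors 25 µM α-ketoglutarate and 50 µM Fe²⁺. NADH signal gain over 30 min defined activity.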
Note: nearly all actives have a fitted effect of over 70% in size.
Potency is the fitted concentration of half-maximal effect.
Throughout, for activity change, negative = inhibition: 0% is about no effect.

Sequence of Lysine-specific demethylase 5B (Homo sapiens) (Q9UGL1 whole entry, looked up): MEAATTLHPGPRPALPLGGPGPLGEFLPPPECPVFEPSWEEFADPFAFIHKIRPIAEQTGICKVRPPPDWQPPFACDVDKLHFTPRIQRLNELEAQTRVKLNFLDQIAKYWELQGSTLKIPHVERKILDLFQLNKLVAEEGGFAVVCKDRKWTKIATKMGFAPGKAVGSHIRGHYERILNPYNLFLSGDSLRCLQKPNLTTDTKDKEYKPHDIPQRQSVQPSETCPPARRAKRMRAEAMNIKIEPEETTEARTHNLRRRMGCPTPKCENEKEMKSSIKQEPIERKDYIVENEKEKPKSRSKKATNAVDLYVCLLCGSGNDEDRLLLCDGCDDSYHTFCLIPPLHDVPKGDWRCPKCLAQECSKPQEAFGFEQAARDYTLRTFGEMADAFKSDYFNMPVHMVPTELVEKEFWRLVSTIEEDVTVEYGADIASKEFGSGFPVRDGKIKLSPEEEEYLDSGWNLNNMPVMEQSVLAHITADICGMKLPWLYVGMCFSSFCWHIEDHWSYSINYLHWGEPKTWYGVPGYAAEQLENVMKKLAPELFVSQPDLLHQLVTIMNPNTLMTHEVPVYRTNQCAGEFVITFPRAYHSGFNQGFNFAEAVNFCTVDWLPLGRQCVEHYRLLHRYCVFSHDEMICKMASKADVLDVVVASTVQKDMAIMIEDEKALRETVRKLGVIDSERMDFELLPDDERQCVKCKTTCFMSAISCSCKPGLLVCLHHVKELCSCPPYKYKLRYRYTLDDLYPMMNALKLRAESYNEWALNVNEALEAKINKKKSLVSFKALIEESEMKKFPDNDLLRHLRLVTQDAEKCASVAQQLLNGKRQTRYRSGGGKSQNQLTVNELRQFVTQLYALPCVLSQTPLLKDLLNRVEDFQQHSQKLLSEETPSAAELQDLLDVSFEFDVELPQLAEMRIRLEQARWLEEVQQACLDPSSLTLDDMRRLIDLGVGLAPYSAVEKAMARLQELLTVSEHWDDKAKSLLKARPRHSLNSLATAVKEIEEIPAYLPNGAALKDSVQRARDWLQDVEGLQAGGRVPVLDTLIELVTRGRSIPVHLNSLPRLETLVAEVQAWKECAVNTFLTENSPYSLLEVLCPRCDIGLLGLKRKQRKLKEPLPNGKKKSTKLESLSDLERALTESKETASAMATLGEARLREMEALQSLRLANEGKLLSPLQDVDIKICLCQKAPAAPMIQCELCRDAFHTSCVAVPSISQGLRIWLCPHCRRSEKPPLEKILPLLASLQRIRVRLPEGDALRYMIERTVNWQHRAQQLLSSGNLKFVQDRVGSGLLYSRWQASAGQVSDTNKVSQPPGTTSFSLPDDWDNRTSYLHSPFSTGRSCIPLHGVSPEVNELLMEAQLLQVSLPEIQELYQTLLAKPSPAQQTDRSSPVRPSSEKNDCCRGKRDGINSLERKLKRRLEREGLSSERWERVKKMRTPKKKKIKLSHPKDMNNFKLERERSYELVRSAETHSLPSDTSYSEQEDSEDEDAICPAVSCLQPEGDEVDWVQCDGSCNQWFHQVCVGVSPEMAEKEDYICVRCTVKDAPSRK

| SMILES | activity change, negative = inhibition | Potency |
| --- | --- | --- |
| COc1ccc(-c2[nH]nc3ncc(-c4ccccc4)nc23)c(C)c1 | -17.3% [at 86.2 µM] | – |
| CCc1noc(-c2cccn3c(CNC(=O)c4cccc(Cl)c4)nnc23)n1 | – | 31.6 µM (active) |
| Cn1c(=O)[nH]c(=O)c2c1nc(N1CCN(Cc3ccccc3Cl)CC1)n2Cc1ccc(F)cc1 | 5.2% | – |
| COc1ccccc1CN1CCC(N2CCN(c3ccccc3OC)CC2)CC1 | -8.14% | – |
| COc1cccc(CN2Cc3nc(Nc4cccc(F)c4)ccc3OCC2=O)c1 | – | 28.2 µM (active) |
| CCOc1ccc(C(=O)Nc2ccc3oc(C)nc3c2)cc1OCC | -8.51% | – |
| COc1cccc(OCCN(C)Cc2cn(-c3ccccc3)nn2)c1 | 5.71% | – |
| O=C(CCOc1ccc(Cl)cc1)N1CCC(c2nnc3n2CCC3)CC1 | -10.3% | – |
| O=C(Nc1ccc(-n2cccn2)cc1)C1CCN(Cc2ccsc2)CC1 | 23.1% | – |
| O=C(Cn1cccc1-c1nc(-c2ccccc2)no1)Nc1ccccc1F | 6.26% | – |
| Cc1ccc(CN2CCNC(=O)C2CC(=O)NC2(CO)CCCC2)cc1 (configuration not stated) | -28.9% | – |
| O=C(c1ccc2[nH]ccc2c1)N1CCC(N2CC(OCC3CC3)C23CCOCC3)CC1 (configuration not stated) | -7.23% | – |
| O=C1NCCN(Cc2ccccc2)C1CC(=O)N1CCN(c2ccccc2)CC1 (configuration not stated) | – | 20 µM (active) |
| CC(=O)Nc1scc(-c2cc(C)ccc2C)c1C#N | -19.7% | – |
| COc1ncccc1Nc1ncc(-c2ccccc2)c2c1OCC2 | -642% [at 86.2 µM] | – |
| CCOc1ccccc1NC(=O)Cn1nnc(C(=O)NCc2cccs2)c1N | 6.8% | – |
| COc1cccc(-c2cc(C(=O)NCc3cc(C)on3)c3c(c2)N(C)CCO3)c1OC | – | 28.2 µM (active) |
| O=C(OC1CCOC1=O)c1ccccc1SC1CCOC1=O (configuration not stated) | -15.3% | – |
| O=C(c1cccnc1)N1CCC2(CCCN(C3CCOCC3)C2=O)C1 (configuration not stated) | 10.8% | – |

| SMILES | activity change, negative = inhibition | Potency |
| --- | --- | --- |
| CCOC(=O)C(=O)Nc1ccc(C(=O)OC)cc1 | 23.4% | – |
| O=C(c1cnccn1)N1CC2CC(C1)[C@H]1CCCC(=O)N1C2 (some centres not stated) | 23.3% | – |
| Cc1nnc(CSc2nnc(Nc3cccc(C)c3C)s2)o1 | 12.9% | – |
| Cc1ccc(-c2noc(Cn3cnc(C#N)n3)n2)cc1 | 7.52% | – |
| CCOC(=O)C(C)Oc1cccn2c(=O)c(-c3cc(C)n(-c4cccc(F)c4)n3)c(C)nc12 (configuration not stated) | – | 25.1 µM (active) |
| O=C(Nc1ccc(C(=O)N2CCOCC2)cc1)Nc1cccc(C(F)(F)F)c1 | 31.3% | – |
| Cc1oc(-c2cccs2)nc1CC(=O)N1CCCC1c1ccccc1 (configuration not stated) | 724% | – |
| CNC(=O)c1cccc(NC(=O)CC(C)(C(=O)O)c2ccccc2)c1 (configuration not stated) | 1.72% | – |
| COc1ccc(NC(=O)Cn2cccc2-c2nc(-c3ccc4c(c3)OCO4)no2)c(OC)c1 | 3.86% | – |
| COc1ccc(-c2ccnc(-c3nnc(C)n3C3CCN(C)CC3)c2)cc1OC | – | 31.6 µM (active) |
| Cc1ccc(NC(=O)Nc2ccc3nc(N4CCOCC4)cc(C)c3c2)cc1 | -9.19% | – |
| Cc1ccc(Nc2cc(C)nc3c(C)c(C)cc([N+](=O)[O-])c23)c(C)c1 | -12.7% | – |
| Cc1cccc(NC(=O)Nc2ccc(OCc3ccccc3)cc2)n1 | 30.5% | – |
| COc1ccc(C(=O)N[C@H](C(=O)NCc2ccccc2)C(C)C)cc1 | 10% | – |
| Cc1ccncc1C(=O)N1CCC(Cn2c(C)cnc2-c2cccnc2)CC1 | -18.9% | – |
| O=C(OCc1nc2ccccc2o1)c1ccccc1Br | 8.02% | – |
| CC(C)(C)c1cc(NC(=O)Nc2cc(Cl)cc(Cl)c2)no1 | 6.25% | – |
| COc1ccc2c(=O)c(Oc3cccc(C)c3)c(C(F)(F)F)oc2c1 | -8.82% | – |

Source: PubChem BioAssay AID1347165 (National Center for Advancing Translational Sciences (NCATS), 2019)
